High-throughput results from PubChem.
Rows were chosen to be rich in hits. Some 10% of all compounds tested hit in one or more screens of this group.
SARS PLpro yeast: qHTS of Yeast-based Assay for SARS-CoV PLP; Potency, µM (titrated, usually from 32.9 µM), for inactives: top-dose activity, positive = growth rescue, hits mostly activators; S. cerevisiae expressing SARS-CoV PLpro, growth rescue; 330,000 compounds, 0.19% hits; note: 0% is about no effect; nearly all actives have a fitted effect of over 55% in size
NS1 function inh: qHTS Assay for Inhibitors of Influenza NS1 Protein Function; Potency, µM (series often up to 46.1 µM), for the others: top-dose activity, positive = more growth; 270,000 compounds, 0.4% hits; note: actives are rising curves; nearly all actives have a fitted effect of over 50% in size
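Read-out: OD600 growth recovery of NS1-expressing budding yeast. Cells grown overnight at 30C in -URA glucose medium, washed, resuspended and diluted 1:100 in 2% galactose assay medium, pH 6.0. Same strain lacking NS1 served as positive control.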
Pf growth 96h: Primary qHTS for delayed death inhibitors of the malarial parasite plastid, 96 hour incubation; P. falciparum luciferase reporter growth, 96 h; Potency, µM (series often up to 28.7 µM), without a hit: at the highest dose activity change, negative = inhibition, actives largely listed as inhibitors; 320,000 compounds, 6.9% hits; AID 504834, 2011; active = well fitted inhibition curve with a large enough effect; inconclusive = small, poorly fitted or top-dose-only effect, or another doubt; inactive = no such curve, though single readings can be large or run the other way; note: % is set by controls: 0 for no effect and ±100 for the full control effect
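Infected RBCs, 2% Hct / 0.05% parasitemia final; luciferase-reporter P. falciparum; cpd 96 h, 37 C, 5% CO2; luciferase detection reagent; luminescence.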
Pf growth 48h: Primary qHTS for delayed death inhibitors of the malarial parasite plastid, 48 hour incubation. 310,000 compounds, 5.9% hits. Potency, µM (highest dose often 28.7 µM), for the others: at the top dose activity change, negative = inhibition, most hits filed as inhibitors. P. falciparum luciferase growth in erythrocytes, 48 h. AID 504832, 2011; active = well fitted inhibition curve with a large enough effect; inconclusive = small, poorly fitted or top-dose-only effect, or another doubt; inactive = no such curve, though single readings can be large or run the other way; note: % is set by controls: 0 for no effect and ±100 for the full control effect
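Parasite viability was followed by luminescence of a genomically integrated firefly luciferase. Cultures held 0.1% parasitemia at 2% hematocrit (final), incubated under 5% CO2 at 37 C.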
* = called active by the depositor; u = inconclusive; x = no result given. Unless noted, calls come from the whole dose curve. Potency is the fitted concentration of half-maximal effect.

SMILES | SARS PLpro yeast | NS1 function inh | Pf growth 96h | Pf growth 48h
Cc1ccc(-n2nnnc2SCC(=O)Nc2ccccc2-c2ccccc2)cc1C | -3.6% | 10.5% | 4.65µM* | -16.2%
Cc1nn(C)cc1C(=O)Nc1cc(Oc2ccc(Cl)cc2)cc([N+](=O)[O-])c1 | -3.7% | -3.5% | x | u
Clc1cccc(Cl)c1Cn1cnc2c(N3CCCCCC3)ncnc21 | -2.3% | -10.8% | x | 10.4µM*
CC(Cc1c[nH]c2ccccc12)C(=O)O (stereo unspecified) | 2.1% | -0.6% | 46.5% | 19.8%
N[C@H](C(=O)O)[C@@H](O)c1cnc[nH]1 | x | -1.0% | x | x
COc1ccc(NC(NC(=O)c2ccc(OC)cc2)C(Cl)(Cl)Cl)cc1 (stereo unspecified) | -1.2% | -2.2% | 4.15µM* | u
COc1ccc2c(c1)CCN=C2Cc1ccc(OC)c(OC)c1 | 9.1% | 7.4% | 13.1µM* | u
OCC1CCCCN1CC(O)COC(c1ccc(F)cc1)c1ccc(F)cc1 (stereo unspecified) | 1.2% | -3.4% | u | 9.28µM*
CC(NC(=O)CCSc1nc(-c2ccc3c(c2)OCO3)cc(C(F)(F)F)n1)c1ccccc1 (stereo unspecified) | 2.6% | -1.6% | u | u
O=C(CN(C(=O)c1ccccc1Cl)C1CCCCC1)Nc1ccc(Cl)c([N+](=O)[O-])c1 | -6.8% | 26.1% | 30.6% | 13.1µM*
COc1ccc(C(c2sc3nc(C)nn3c2O)N2CCN(Cc3ccccc3)CC2)cc1OC (stereo unspecified) | 1.1% | -8.6% | 0.828µM* | u
COc1ccc([N+](=O)[O-])cc1N(CC(O)CN(C)C)S(=O)(=O)c1ccc(C)cc1 (stereo unspecified) | -1.3% | 1.9% | 16.8% | -19.6%
O=C(Nc1ccc(F)cc1)C1CCCN(S(=O)(=O)c2ccc3[nH]c(=O)ccc3c2)C1 (stereo unspecified) | 1.5% | 9.1% | u | u
COC(=O)C1(C)NC(c2ccc(O)cc2)C2C(=O)N(c3ccc(C)cc3)C(=O)C21 (stereo unspecified) | -1.5% | 1.1% | 4.65µM* | 30.3%
Cc1ccc(NC(=O)CCn2c(=O)c3cccn3c3ccccc32)cc1C | -4.2% | 1.8% | 12.5% | u
COc1ccc2c(c1)c(C(C)=O)c(C)n2C | -0.9% | -4.3% | 24.2% | 1.9%
O=C(CN(C(=O)CNS(=O)(=O)c1ccc(F)cc1)C1CCCC1)NCc1ccco1 | -1.8% | 4.6% | 7.3% | 14.7%
O=C1C2C(C(=O)N1/N=C/c1cc(Br)cc([N+](=O)[O-])c1O)C1C=CC2C12CC2 (stereo unspecified) | -29.2% | -21.1% | 11.7µM* | u
CCCNC(=O)/C=C/c1ccc(S(=O)(=O)Nc2ccccc2OC)cc1 | -4.9% | x | 9.28µM* | -23.6%
Cc1ccc(C)c(NC(=O)Cc2nc(CNCC(C)C)cs2)c1 | -8.4% | -8.8% | 3.4% | 1.4%
CN1C(=O)C(=Cc2ccc(N3CCOCC3)o2)C(=O)N(C)C1=O | -2.4% | 15.9% | -6.2% | 23.9%
CC1CCN(C(=O)c2[nH]cnc2C(=O)N[C@@H](C)C(=O)OCc2ccccc2)CC1 | -3.2% | 5.1% | 25.5% | 50.5%
CC(C)Cn1cnc2c1c(=O)n(CC(=O)N(C)C)c(=O)n2Cc1ccccc1 | 1.4% | x | u | -19.2%
CCOC(=O)c1c(NC(=O)C(NCCN(C)C)c2ccccc2)sc2c1CCCC2 (stereo unspecified) | -1.0% | 12.6% | u | 9.28µM*
Cc1ccc(CSC2=NCCN2S(=O)(=O)c2ccc(F)cc2)cc1 | -11.2% | -36.2% | 9.8% | -15.0%
SMILES | SARS PLpro yeast | NS1 function inh | Pf growth 96h | Pf growth 48h
COc1cc(OC)c(C2N(c3cc(C)on3)C(=O)C3CCCN32)cc1OC (stereo unspecified) | -3.8% | 2.2% | 4.65µM* | 2.9%
O=C(Nc1ncccc1Cl)c1cc2ccccc2o1 | -2.1% | -13.1% | 179.3% | 303.7%
Cc1ccc(-c2csc3nc(SCC(=O)Nc4ccc(Cl)c(C(=O)O)c4)[nH]c(=O)c23)cc1 | 20.2% | 25.0% | 32.9% | 26.5%
CC(NC=C1C(=O)OC(C)(C)OC1=O)C(=O)O (stereo unspecified) | -4.9% | x | 9.28µM* | 22.6%
COc1ccccc1NS(=O)(=O)/C=C/c1ccccc1 | -9.4% | -12.7% | 8.28µM* | -6.3%
CCCCC1=CC2=CC(=O)C(C)(OC(=O)CC)C(=O)C2=CN1C1CCCCC1 (stereo unspecified) | 0.6% | -2.2% | 9.28µM* | u
COc1ccc(C(OCC(O)CN(C)C2CCCCC2)c2ccc(OC)cc2)cc1 (stereo unspecified) | 1.7% | -4.0% | u | u
CC(=O)Nc1ccc(S(=O)(=O)N(C)CC(=O)OC(C)C(=O)NC2CCCCC2)cc1 (stereo unspecified) | 2.0% | x | 10.9% | -2.3%
COc1cc(/C=C/c2cccc[n+]2C)ccc1OCC(=O)Nc1ccccc1C | -1.4% | -26.3% | -21.0% | u
Fc1ccc(C2CC(c3cccs3)=NN2c2ccccc2)cc1 (stereo unspecified) | 12.2% | x | -8.7% | u
CCOc1ccc(S(=O)(=O)N2CCC(C(=O)Nc3cc(S(C)(=O)=O)ccc3Cl)CC2)cc1 | 3.0% | x | u | 10.4µM*
O=C(Cn1nc(Cl)nc1Cl)c1ccc(F)cc1 | -0.8% | 9.3% | u | 11.7µM*
NCCSC1CC(=O)N(c2ccc(F)cc2)C1=O (stereo unspecified) | -7.8% | 18.5% | 9.28µM* | 28.8%
O=C(Nc1nn[nH]n1)c1cc(-c2ccc(Cl)c(Cl)c2Cl)nc2ccccc12 | 0.2% | 15.2% | 2.33µM* | -3.6%
O=C(c1cn(Cc2ccccc2)nc1-c1ccc(Cl)cc1)N1CCN(c2ccccn2)CC1 | -4.5% | x | 9.28µM* | 13.1µM*
CN(CC(=O)Nn1cnnc1)S(=O)(=O)c1ccccc1 | 0.6% | 3.2% | x | -16.1%
Cc1cccc(C(=O)NCc2nnc(SCC(=O)NC(C)c3ccccc3)n2C)c1 (stereo unspecified) | -19.5% | -6.5% | u | -8.7%
CC(=O)Nc1ccc(NC(=O)CC2SC(=O)N(CC(=O)c3ccccc3)C2=O)cc1 (stereo unspecified) | -2.8% | -11.1% | 10.4µM* | 6.4%
Cc1ccc(N(Cc2ccco2)C(=O)c2ccc(N3CCCCC3)c([N+](=O)[O-])c2)cc1 | -3.7% | 26.5% | 11.7µM* | 0.0%
Cc1ccc(NC(=O)C(C)N2CCN(C)CC2)cc1S(=O)(=O)N1CCOCC1 (stereo unspecified) | 1.2% | x | -3.1% | 1.0%
O=C(N/N=C/c1ccc([N+](=O)[O-])o1)c1cn2ccc3ccccc3c2n1 | 1.0% | -2.8% | u | 1.31µM*
COc1ccccc1N(C(=O)c1ccco1)C(C(=O)NC1CCCC1)c1ccc(N2CCOCC2)cc1 (stereo unspecified) | 0.0% | -2.5% | 15.6% | u
COc1cccc(CNC(=O)CCNS(=O)(=O)c2ccc(Br)s2)c1 | -1.7% | -10.2% | u | 4.3%
COc1ccc(-c2c([C@H]3[C@H]4C=CC[C@@H](C)[C@@H]4C(=O)N3Cc3ccccc3)ccc3ccccc23)cc1OC | -1.1% | 4.3% | 2.94µM* | 2.33µM*
CCc1cc(=O)oc2c3c(cc(OCC(=O)NCc4cccnc4)c12)OC(C)(C)CC3 | 9.9% | -12.2% | u | 9.28µM*
C=CCc1c(C)c(C#N)c2nc3ccccc3n2c1N1CCCCC1 | -2.0% | 0.0% | 1.85µM* | u
Cc1ccccc1C(=O)N1CCC(C(=O)Nc2ccc(S(=O)(=O)N3CCCC3)cc2)CC1 | 3.7% | -9.9% | x | u
Cc1ccc2c(c1)-c1c(ssc1=S)C(C)(C)N2C(=O)CSc1nncn1C | 2.4% | 15.0% | 5.1% | u
CCOc1ccc(N(CC(=O)O)S(=O)(=O)c2cccnc2)cc1 | 2.9% | 2.1% | 14.7µM* | x
